# Compound activity: PubChem, National Center for Advancing Translational Sciences (NCATS)
# Only some compounds are listed: those with a hit (about 21% of all), similar ones and a draw of the others.
# IL-1B inflam inh: inflammasome signaling inhibition, IL-1 beta readout; THP-1 LPS/ATP IL-1B secretion, AlphaLISA, 16 h; stronger effect = lower value; activity change, % at 57.5 µM; actives 4.7% (n = 360,000); AID 743279; in the data active = activity change below about -50%; inconclusive = mostly about -30% to -49%; note: % is set by controls: 0 for no effect and ±100 for the full control effect
#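 THP-1 cells pretreated 1 hr with compounds (up to 57.5 uM final), then stimulated with LPS (250 ng/mL final) plus ATP (1.25 mM final); secreted IL-1B measured by AlphaLISA after 16 hr, decreased signal indicating inhibition.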
# DRD3 antagonist: D3 dopamine receptor (human) antagonism | max response, negative = inhibition, % | actives 2.5% (n = 360,000) | D3R cells, DiscoveRx beta-arrestin luminescence, antagonist mode; stronger effect = lower value; in the data active = max response below about -50%; inconclusive = no clear call, values can overlap the other calls; note: % is set by controls: 0 for no effect and ±100 for the full control effect
# Target sequence (P35462 whole entry, looked up): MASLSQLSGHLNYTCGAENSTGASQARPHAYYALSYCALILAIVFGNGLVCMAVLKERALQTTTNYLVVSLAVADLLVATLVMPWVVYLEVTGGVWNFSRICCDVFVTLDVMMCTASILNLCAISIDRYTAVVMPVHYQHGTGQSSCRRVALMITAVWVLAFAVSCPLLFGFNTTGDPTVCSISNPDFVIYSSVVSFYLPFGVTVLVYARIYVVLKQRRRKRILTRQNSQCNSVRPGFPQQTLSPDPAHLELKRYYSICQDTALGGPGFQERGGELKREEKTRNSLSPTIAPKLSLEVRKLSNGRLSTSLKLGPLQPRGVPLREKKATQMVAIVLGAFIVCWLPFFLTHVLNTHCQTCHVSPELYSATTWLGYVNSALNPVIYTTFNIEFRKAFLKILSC
#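 Cells plated overnight at 1500 cells/well, then exposed to library compounds with dopamine controls for 90 minutes at 37 degrees C. DiscoveRx reagent added for 30–60 minutes at room temperature; luminescence read, quantitative HTS format.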
# TDP1 cell noCPT: qHTS for Inhibitors of human tyrosyl-DNA phosphodiesterase 1 (TDP1): qHTS in cells in absence of CPT; DT40 Tdp1-/- hTDP1 cells, no CPT, ATP luminescence, 48 h; Potency, µM (series often up to 46.2 µM), for inactives: at the highest dose activity change, negative = growth inhibition, hits mostly inhibitors; actives 15% (n = 420,000); note: potency is the fitted concentration of half-maximal effect; % is set by controls: 0 for no effect and ±100 for the full control effect; nearly all actives have a fitted effect of over 55% in size
#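 Readout: luminescence from CellTiter-Glo after 30 min in the dark at RT. Cells: DT40 Tdp1-/- with stable hTDP1, 400/well. Exposure: compounds alone, ≥48 hr, 37 °C.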
# TDP1 cell CPT: DT40-hTDP1 cell growth loss with CPT | Potency, µM (doses to about 46.2 µM), for inactives: top-dose activity change, negative = growth inhibition, actives largely listed as inhibitors | chicken DT40 Tdp1-/-;hTDP1 cells + 20 nM CPT, ATP luminescence, 48 h | actives 12% (n = 420,000); note: potency is the fitted concentration of half-maximal effect; % is set by controls: 0 for no effect and ±100 for the full control effect; nearly all actives have a fitted effect of over 55% in size
#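 Chicken DT40 Tdp1-/- cells complemented with human TDP1, 400 cells/well, exposed to compounds plus 20 nM camptothecin for at least 48 h at 37 C; viability read as ATP content by CellTiter-Glo luminescence.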
# ClpP mod: qHTS Assay for Activators of ClpP. purified B. subtilis ClpP, FRET peptide cleavage, 20 min. ATP-dependent Clp protease proteolytic subunit (Bacillus subtilis (strain 168)), P80244. Potency, µM (series often up to 57.5 µM), without a hit: at the top dose activity change, negative = active. actives 1.9% (n = 340,000); active = well fitted falling curve with a large enough effect; inconclusive = small, poorly fitted or top-dose-only effect; inactive = no such curve, though single readings can be large or run the other way; note: potency is the fitted concentration of half-maximal effect; the source files actives as falling curves though it sought activators and does not explain the sign; nearly all actives have a fitted effect of over 65% in size
# Target sequence (P80244 whole entry, looked up): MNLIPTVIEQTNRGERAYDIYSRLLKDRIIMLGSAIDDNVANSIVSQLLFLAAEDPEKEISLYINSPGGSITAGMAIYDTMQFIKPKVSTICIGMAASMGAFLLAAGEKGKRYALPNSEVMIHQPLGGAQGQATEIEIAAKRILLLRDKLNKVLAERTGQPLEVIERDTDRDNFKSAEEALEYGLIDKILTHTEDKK
#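 ClpP 10 microg/mL final, pH 8 Tris/KCl buffer with BSA, glycerol, Tween-20; compound pinned in; FRET-FV substrate; RT 20 min; Ex320/Em430; ΔFRET vs ADEP 5.8 microM, DMSO, no enzyme.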
# D3 ag: D3 dopamine receptor (human) agonism | actives 0.58% (n = 410,000) | D3R DiscoveRx beta-arrestin cells, luminescence, 90 min | P35462 | max activation, %; in the data active = max activation above about 30%; note: 0% is about no effect
#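 Cells at 1500/well, incubated overnight, then treated with pinned compounds (dopamine as control) for 90 min at 37 degrees C. DiscoveRx reagent added for 30 - 60 minutes at room temperature; luminescence read.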
# * = called active by the depositor; i = inactive; u = inconclusive; x = no result given; ! = not active in a repeat. Unless noted, calls come from the whole dose curve; as a rule, active = well fitted inhibition curve with a large enough effect; inconclusive = small, poorly fitted or top-dose-only effect; inactive = flat fitted curve, though single readings scatter.
SMILES,IL-1B inflam inh,DRD3 antagonist,TDP1 cell noCPT,TDP1 cell CPT,ClpP mod,D3 ag
CN1CCN(c2ncc3nc(-c4cn(C)c5ccccc45)c(=O)n(Cc4cccs4)c3n2)CC1,x,x,0.366µM*,1.64µM*,x,x
COc1cc(S(=O)(=O)N2CCN(Cc3ccccc3)CC2)ccc1Br,-13.0,u,u,u,u,-5.1
COc1ccc(C(=O)N2CCC[C@@]3(CCN(C)C3)C2)cc1,x,x,-17.6%,-6.7%,x,x
CCn1nccc1C(=O)Nc1cc(Cl)ccc1Cl,-55.3*,27.4,-6.3%,-1.9%,0.2%,4.0
CCC(=O)c1c[nH]c(C(=O)NCc2ccccc2OC)c1,16.7,7.8,-25.2%,u,x,-6.1
Cc1nn(-c2ccccc2)c2c1N(CC(=O)N1CCN(c3ccc(F)cc3)CC1)C(=O)CS2,x,x,20.6µM*,u,1.8%,1.3
CCC1CCCCN1C(=O)CSc1nnc(-c2ccc(OC)cc2)o1 (stereo not drawn),-6.8,1.8,20.6µM*,u,-3.6%,4.8
CN1C(=O)/C(=C/c2cc(N=Nc3ccccc3)ccc2O)SC1=S,26.8,-135.3*,23.1µM*,u,0.1%,-0.6
COc1ccc(NC(=O)CC2Oc3ccc(C)cc3NC2=O)cc1Cl (stereo not drawn),x,x,-23.4%,-5.5%,-7.2%,-8.5
CCCCCCCCCC[n+]1ccc(/C=C/c2c(C)[nH]c3ccccc23)c2ccccc21,x,x,1µM*,0.794µM*,1.1%,x
COc1ccc(N(CC(=O)NC(C)c2ccccc2)S(=O)(=O)c2c(C)nn(C)c2C)cc1 (stereo not drawn),x,x,u,5.4%,4.7%,-3.1
O=C(O)c1ccc(N2CCN(c3ccc(Cl)cc3)CC2)c([N+](=O)[O-])c1,-3.8,-12.6,-3.5%,11.1%,x,-22.7
CC(=O)N/C(=C\c1ccc(Br)s1)C(=O)O,-7.4,-1.9,7.2%,-3.6%,x,4.4
CCc1nc(N(CC)CC)c2oc3ccccc3c2n1,17.7,8.0,-24.4%,-28.3%,-7.5%,1.5
O=C(CN1C(=O)c2cccc3cccc1c23)N1CCN(Cc2ccc3c(c2)OCO3)CC1,-16.5,22.0,20.6µM*,u,-1.3%,4.2
COc1ccc(S(=O)(=O)N2CCCC(c3cc(C(=O)NCc4cccnc4)no3)C2)cc1 (stereo not drawn),3.3,0.0,u,23.1µM*,-0.2%,-7.6
CC1CN(C2=NC(=O)/C(=C/c3ccncc3)S2)CC(C)O1 (stereo not drawn),-5.4,10.8,-13.9%,-10.4%,x,-0.8
O=c1c2ccccc2[nH]c2ccccc12,-8.9,-22.7,16.4µM*,8.2µM*,4.5%,11.1
COc1ccc(OC)c(CNC(=O)c2ccc3c(c2)c(C)c(C)n3C)c1,x,x,u,u,-22.4%,4.2
COc1ccc(Cl)cc1-c1cc(C(=O)N[C@H](C)c2ccccc2)[nH]n1,-22.5,u,3.66µM*,2.59µM*,-7.9%,-12.1
O=C(c1cccc(-c2nnc(-c3ccccc3)o2)c1)N1CCCCC1,0.0,-28.0,14.6µM*,u,-8.7%,6.5
O=C1c2[nH]nc(-c3ccccc3O)c2C(c2ccc(F)cc2)N1CCO (stereo not drawn),x,x,u,u,-0.2%,5.4
Cn1c(SCC(=O)Nc2cccc(C(=O)O)c2)nnc1-c1cc2cc(Br)ccc2o1,13.0,6.9,0.4%,7.4%,x,-4.0
CN(CC(=O)Nc1ccc(OC(F)(F)F)cc1)C(=O)Cn1c(=O)cnc2ccccc21,14.9,-12.5,u,-1.9%,-3.3%,-1.0
Cc1cc(C)cc(NC(=O)Nc2nnc(N(C)C3CCCCC3)s2)c1,x,x,u,14.6µM*,-0.3%,-8.7
SMILES,IL-1B inflam inh,DRD3 antagonist,TDP1 cell noCPT,TDP1 cell CPT,ClpP mod,D3 ag
O=C(CSc1nc2c([nH]c3ccccc32)c(=O)n1-c1ccccc1F)Nc1cccc(C(F)(F)F)c1,x,x,16.4µM*,20.6µM*,u,0.7
O=C(O)/C=C/c1ccc2c(c1)S(=O)(=O)N(C1CCCC1)[C@H]2CC(=O)O,x,x,-3.3%,-16.9%,-1.3%,x
COc1ccc(-c2ccc(-c3cc(=O)oc4c(C(C)C)ccc(C)c34)cc2)cc1,41.2,14.4,20.6µM*,23.1µM*,-14.6%,9.5
O=C(NCc1cccs1)c1ccc2sc([C@H]3C[C@H](O)[C@@H](CO)O3)nc2c1,22.6,0.0,-23.2%,-15.4%,1.2%,-0.4
CSc1ncc2c(n1)-c1cc(C)ccc1SC2,-12.0,3.3,5.17µM*,2.59µM*,-1.0%,0.2
CCOC(=O)C1=C(CC)Nc2ccccc2N=C1NC(=O)Nc1ccc(Cl)c(Cl)c1,-73.9*,37.7,2.59µM*,2.91µM*,-7.5%,9.4
c1ccc(-c2cn3nc(-c4ccccc4)c(-c4ccccc4)nc3n2)cc1,-55.3*,-8.4,u,u,-2.5%,1.6
COc1cc(CNC(=O)c2cc(-c3cc(Cl)ccc3OC)n[nH]2)cc(OC)c1,-8.8,u,u,u,-9.4%,-10.5
CCCC(C)C(=O)Nc1nc(C)c(-c2csc(Nc3cc(Cl)ccc3C)n2)s1 (stereo not drawn),44.0,-11.0,u,u,-14.6%,-7.7
c1ccc(SSc2ccccn2)nc1,-90.9*,-11.9,4.61µM*,2.91µM*,x,-5.1
COc1ccc(CNC(=O)CCc2nc(-c3ccccc3F)no2)c(OC)c1,-7.4,-0.2,u,-18.7%,-4.1%,-1.1
CC1(C)OC(=O)C=C[C@]2(C)[C@H]3CC[C@@]4(C)[C@H](C(=O)O)OC(=O)[C@H]5O[C@]54[C@]3(C)C(=O)C[C@@H]12,11.3,-14.3,-3.3%,-15.8%,-1.9%,28.3
Cc1ccc(-c2nnc(Nc3ccccc3)c3ccccc23)cc1S(=O)(=O)N1CCN(C)CC1,x,x,u,u,-1.8%,-9.2
CN(C)C(=O)c1ccc(-c2ccc3ncnc(Nc4ccccc4)c3c2)cc1,x,x,1.46µM*,u,x,x
